# High-throughput results deposited in PubChem by The Scripps Research Institute Molecular Screening Center.
# PREPL inhibitor: inhibitors of human prolyl oligopeptidase-like enzyme PREPL; recombinant PREPL, fluorescence polarization activity-based probe; Q4J6C6; inhibition, % at 5.96 µM; actives 0.68% (n = 320,000); in the data active = inhibition above about 43%
# LYPLA2 counter: LYPLA2 (human) inhibition in PME1 counter-screen; AID 2177; recombinant LYPLA2, FP-Rh probe fluorescence polarization; O95372; inhibition, % at 5.9 µM; actives 0.38% (n = 320,000);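 active = inhibition above the screen-wide mean plus 3 SD, limit set per campaign, cut at about 26% in these data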
# Target sequence (O95372 whole entry, looked up): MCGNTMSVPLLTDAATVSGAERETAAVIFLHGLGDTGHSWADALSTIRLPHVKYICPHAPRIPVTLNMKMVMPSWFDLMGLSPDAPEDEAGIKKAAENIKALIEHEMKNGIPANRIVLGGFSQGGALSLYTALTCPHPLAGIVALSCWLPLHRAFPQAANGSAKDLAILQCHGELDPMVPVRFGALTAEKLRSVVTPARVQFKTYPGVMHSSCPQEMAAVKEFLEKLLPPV
# LYPLA1 inh: counter-screen for PME1 inhibitors: inhibitors of human LYPLA1. O75608. recombinant LYPLA1, FP-Rh probe fluorescence polarization. inhibition, % at 5.9 µM. actives 0.16% (n = 320,000);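 active = inhibition above the mean of all tested compounds plus 3 SD, set per campaign, cut at about 14% in these data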;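 also: inhibitors block serine hydrolase probe labeling of LYPLA1 so polarization falls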
# Target sequence (O75608 whole entry, looked up): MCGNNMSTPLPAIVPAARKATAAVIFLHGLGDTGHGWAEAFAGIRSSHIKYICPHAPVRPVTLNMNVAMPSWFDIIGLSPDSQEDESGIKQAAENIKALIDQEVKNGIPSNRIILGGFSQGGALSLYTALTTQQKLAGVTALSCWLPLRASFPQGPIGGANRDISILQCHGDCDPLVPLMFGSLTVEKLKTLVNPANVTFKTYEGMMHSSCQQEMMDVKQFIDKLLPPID
# PME-1 primary: blocks human protein phosphatase methylesterase 1; Q9Y570; recombinant PME-1, FP-Rh probe fluorescence polarization; inhibition, % at 5.9 µM; actives 0.53% (n = 320,000);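 active = inhibition above the campaign mean of all compounds plus 3 SD, cut at about 26% in these data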;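 also: competitive labeling of PME-1 active site by serine hydrolase directed probe; inhibitors block probe labeling so polarization falls and inhibition rises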
# Fam108B counter: counter-screen for RBBP9 inhibitors: inhibitors of mouse Fam108B. inhibition, % at 9.51 µM. recombinant Fam108B, FP-Rh probe fluorescence polarization. actives 0.33% (n = 300,000);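 active = inhibition above the screen mean inhibition plus 3 SD, computed separately per campaign, cut at about 18% in these data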;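 also: inhibitors lower polarization as less probe binds the enzyme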
# Fam108b inh conf: Fam108b (mouse) hydrolase inhibition, confirmation assay. recombinant Fam108b, FP-Rh probe fluorescence polarization. shares compounds with Fam108B counter. inhibition, % at 9.51 µM. actives 44% (n = 930). AID 1978;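 active = inhibition above a limit from the primary screen, the mean over all compounds plus 3 SD, cut at about 19% in these data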;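 also: inhibitors free the probe so polarization falls as inhibition rises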
# Fam108b ABPP HTS: inhibits mouse Fam108b in gel-based ABPP | inhibition, % at 20 µM | recombinant Fam108b, fluorophosphonate probe | actives 44% (n = 260) | AID 588649 | shares compounds with Fam108B counter; in the data active = inhibition above about 40%
# A number is an active result; n = inactive; x = no result given. An excerpt weighted towards active compounds, which were near 1.3% of everything screened.
SMILES,PREPL inhibitor,LYPLA2 counter,LYPLA1 inh,PME-1 primary,Fam108B counter,Fam108b inh conf,others
CC(C)C1Nc2ccc(C(=O)O)cc2C2C=CCC21 (stereo not drawn),n,n,n,n,n,x,
COc1ccccc1CCNC(=O)C(=O)NCC1OCCN1C(=O)c1ccc(Cl)cc1 (stereo not drawn),n,n,n,n,n,x,
CCCc1ccc(C2C3=C(CC(C)(C)CC3=O)NC3=C2C(=O)c2ccccc23)cc1 (stereo not drawn),n,n,n,n,24,n,
CC(C)c1nc(SCC(=O)c2ccccc2)c2c(=O)n(C)c(=O)n(C)c2n1,n,n,n,n,n,x,
CCOC(=O)c1ccc(N2CCN(c3ccc(F)cc3)CC2)c(NC(=O)Nc2cccc(OC)c2)c1,n,n,n,n,36,n,
Oc1c(Br)cc(Br)cc1CNc1cccc2cccnc12,n,n,n,n,36,n,
CCc1nnc(NC(=O)CCC(=O)NCCc2ccccc2)s1,n,n,n,n,n,x,
O=c1oc(-c2ccccc2F)nc2scc(-c3ccccc3)c12,n,n,n,n,55,54,Fam108b ABPP HTS=80
COc1ccc(NS(=O)(=O)c2ccc3c(c2)[C@H]2C=CC[C@H]2[C@@H](c2ccc(C(=O)O)cc2)N3)cc1,n,n,n,n,35,33,Fam108b ABPP HTS=n
CN(C)C(=O)c1ccc2c(c1[N+](=O)[O-])C(=O)c1ccccc1C2=O,n,n,n,n,n,x,
CCOC(=O)C(=CN(CCc1ccccc1)CC(=O)OC)C(=O)OCC,n,n,n,n,n,x,
O=C(NCCCn1ccnc1)c1nn2c(C(F)(F)F)cc(-c3ccc(Br)cc3)nc2c1Cl,n,n,n,n,n,x,
Nc1ccc(-c2cc3ccccc3oc2=O)cc1,n,n,n,n,n,x,
COc1ccc([C@H]2CC(=O)C=C(c3ccc(F)cc3OCc3ccccc3)C2)cc1,n,n,n,n,x,x,
O=C(c1cc(COc2cccc(C(F)(F)F)c2)on1)N1C[C@@H]2CCC[C@H]1C2,n,n,n,n,n,x,
O=C(O)COc1ccccc1/C=N/NC(=O)CSc1nnc(SCc2ccc(Cl)cc2)s1,n,n,n,n,n,x,
O=C1c2ccc(-c3ccc(F)cc3OCc3ccccc3)cc2S(=O)(=O)c2cccc(C(=O)N3CCN(c4ncc(Br)cn4)CC3)c21,n,x,x,x,x,x,
Cc1ccc(C2Nc3cccc4cccc(c34)N2)s1,n,n,n,n,29,n,
COC(=O)c1cc2c(C)nn(-c3ccccc3)c2s1,n,n,n,n,n,x,
Cc1ccc(C2C3=C(CC(C)(C)CC3=O)N=C3c4ccccc4C(=O)C32)cc1 (stereo not drawn),n,n,n,n,23,n,
CCCn1c(=N)n(CC(=O)c2ccc([N+](=O)[O-])cc2)c2ccccc21,n,n,n,n,24,n,
O=S(=O)(NCCc1cn2ccccc2n1)c1ccc2c(c1)CCCC2,n,n,n,n,n,x,
COc1ccc2nc(N3C(=O)/C(=C/c4ccccc4)NC3=S)sc2c1,n,n,n,58,20,22,
O=C/C=C/c1c(-c2ccccc2)cc2oc3ccccc3cc1-2,n,n,n,n,27,n,
Cc1ccc(NC(=O)NC2CCN(S(=O)(=O)c3ccc(F)cc3)CC2)cc1,n,n,n,n,n,x,
SMILES,PREPL inhibitor,LYPLA2 counter,LYPLA1 inh,PME-1 primary,Fam108B counter,Fam108b inh conf,others
COc1cccc(CNC(=O)c2ccc(CS(=O)c3ccccc3)o2)c1 (stereo not drawn),n,n,n,n,n,x,
NC(=O)c1ccc(NC(=O)C2CCCC2)cc1,n,n,n,n,n,x,
CC(=O)N1CCN(c2ccc(NC(=O)c3cccc([N+](=O)[O-])c3)cc2)CC1,n,n,n,n,n,x,
COc1cccc(-n2c(SCc3cc(=O)oc4cc(O)c(O)cc34)nc3ccccc3c2=O)c1,n,n,n,n,26,46,Fam108b ABPP HTS=85
O=C(CNC(=O)c1ccccn1)N=Nc1c(O)[nH]c2ccccc12,n,n,n,n,n,x,
COc1ccc(Nc2sc(C(=O)Nc3cccc(Cl)c3)c(N)c2C(=O)Nc2ccccc2OC)cc1,n,n,n,30,51,n,
O=C1C2C3C=CC(C3)C2C(=O)N1CNc1ccc(O)cc1 (stereo not drawn),n,n,n,44,33,n,
COc1ccc(-c2nc(SCC(=O)NCc3ccco3)c(-c3ccccc3)[nH]2)cc1OC,n,n,n,n,20,n,
COc1cc2c(cc1NC(=S)Nc1cccc3ccccc13)oc1ccccc12,n,n,n,n,n,x,
CCc1cc(C(Cc2ccc3ccccc3n2)=NO)c(O)cc1O,x,x,x,x,x,x,Fam108b ABPP HTS=40
Cc1nc2ccccc2c(=O)n1/N=C/C=C/c1ccccc1,n,n,n,n,24,83,
CCN(CC)S(=O)(=O)c1cc(NC(=O)COC(=O)c2ccc(NC(=O)CC#N)cc2)ccc1C,n,n,n,n,n,x,
COc1cccc(S(=O)(=O)NCc2ccc(C(=O)N3CCN(c4ccccc4)CC3)cc2)c1,n,n,n,n,n,x,
Cc1nn(CC(=O)NC(=O)NC2CCCC(C)C2C)c(=O)c(C#N)c1C (stereo not drawn),n,n,n,n,n,x,
O=C(Nc1ccc(N2CCCC2)c(S(=O)(=O)Nc2cccc(C(F)(F)F)c2)c1)c1cccs1,n,n,n,n,21,33,Fam108b ABPP HTS=85
CSC1=NSC2=NC(=O)/C(=C\c3ccc(OC(=O)c4ccco4)cc3)C(=N)N12,n,n,n,n,n,x,
CN1C(=O)NC(c2ccccc2[N+](=O)[O-])C2=C1CC(C)(C)CC2=O (stereo not drawn),n,n,n,n,n,x,
CCSC1=NSC2=NC(=O)/C(=C\c3coc4ccccc4c3=O)C(=N)N12,n,n,n,n,43,47,Fam108b ABPP HTS=n
Cc1c(CC(=O)N2CCN(C(=O)C3COc4ccccc4O3)CC2)c(=O)oc2c(C)c(O)ccc12 (stereo not drawn),n,n,n,n,n,x,
O=C(CCc1ccc(Oc2cc([N+](=O)[O-])cc([N+](=O)[O-])c2)cc1)Nc1cccc(Cl)c1,n,n,n,n,28,n,
Fc1ccc(C2Nc3cccc4cccc(c34)N2)cc1,n,n,n,n,33,n,
CCCCCCCCCCCCCCCC[n+]1ccc(C=NO)cc1,x,x,x,x,x,x,Fam108b ABPP HTS=75
O=C(CCCn1c(=S)[nH]c2cc3c(cc2c1=O)OCO3)N1CCN(c2ccc(Cl)cc2)CC1,n,n,n,n,n,x,
CCOc1ccc2nc(N3C(=O)/C(=C/c4ccccc4)NC3=S)sc2c1,n,n,n,n,20,n,
COc1ccc2c(Cl)c(C(=O)N/N=C/c3c(C)[nH]c4ccccc34)sc2c1,n,n,n,32,33,21,
O=[N+]([O-])c1ccc(O)c(/C=N\N=C2c3ccccc3-c3ccccc32)c1,n,n,n,n,21,n,
CC(Sc1nnc(NC2CCCCC2)s1)C(=O)Nc1ccc2c(c1)C(=O)c1ccccc1C2=O (stereo not drawn),n,n,n,32,27,n,
CC1=NN(c2ccccc2)C(=O)/C1=C\C=C1/N(C)c2ccccc2C1(C)C,n,n,n,n,n,x,
COc1ccc(S(=O)(=O)NCc2ccc(C(=O)N3CCN(c4ccccn4)CC3)cc2)cc1,n,n,n,n,n,x,
Cc1ccc(/C=C2\C(=O)ON=C2c2ccccc2)o1,n,n,n,n,n,x,
